# Among all 420,000 compounds or so, about 64,000 (15%) were called active. About 27% were inconclusive and are not listed. The call rests on the fitted dose curve; in most records, active means well fitted inhibition curve with a large enough effect; inconclusive means small, poorly fitted or top-dose-only effect; inactive means flat fitted curve, though single readings scatter. These entries were drawn from the full list. Where a call stands in place of a potency, no number is given.
# Assay: qHTS for Inhibitors of human tyrosyl-DNA phosphodiesterase 1 (TDP1): qHTS in cells in absence of CPT; further: nearly all actives have a fitted effect of over 55% in size
# Settings: DT40 Tdp1-/- hTDP1 cells, no CPT, ATP luminescence, 48 h; activity change, negative = growth inhibition: at 46.2 µM (top of the series)
# How it was run: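 DT40 Tdp1-/-;hTDP1 cells, no CPT (DMSO vehicle only), 400 cells/well; compounds pin-transferred; ≥48 hr, 37 °C; CellTiter-Glo 30 min RT dark, luminescence read.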
# Potency means the concentration at half of the fitted maximal effect.
row,Compound,Potency
1,Cc1nc2ccccc2c(=O)n1Cc1ccc([N+](=O)[O-])cc1,inactive
2,CCN1C(=O)N[C@@H](c2ccccc2)[C@H](C(C)=O)[C@H]1C,inactive
3,O=C1c2ccccc2-c2ncnc3c(N4CCOCC4)cc(N4CCOCC4)c1c23,10.3 µM (active)
4,CCCC1=Nc2cc(C(=O)NCc3ccco3)ccc2Sc2ccccc21,3.66 µM (active)
5,CCCCN(C=O)c1c(CC)nc2c(OCc3ccccc3C(=O)OC)cccn12,20.6 µM (active)
6,O=C1N[C@H](Cc2c[nH]c3ccccc23)COC(=O)[C@H](Cc2ccc(F)cc2)C/C=C\C[C@H]1CC(=O)N(CCO)Cc1ccccc1,16.4 µM (active)
7,CCN(C(=O)CSc1nnc(-c2ccncc2)o1)c1ccccc1,inactive
8,COc1ccc(CNc2nc(-c3ccc(Cl)cc3)cc(C(F)(F)F)n2)cc1,18.4 µM (active)
9,O=C(Nc1ccc(Cl)cn1)c1cnn2cccnc12,inactive
10,COc1cccc(CC(=O)Nc2nc(-c3ccc(OC)c(OC)c3)cs2)c1,18.4 µM (active)
11,Cc1ccc(Nc2nc(CSc3nnc(-c4ccncc4)n3-c3ccccc3C)cs2)cc1,11.6 µM (active)
12,COc1ccc(-c2nonc2NC(=O)c2oc3ccc(F)cc3c2C)cc1OC,inactive
13,O=C(c1cc(-c2ccc(O)cc2)on1)N1CCCc2ccccc21,inactive
14,CN(C)c1nc2n(c(=O)n1)CCO2,inactive
15,COc1cc(NS(=O)(=O)c2ccc(NC(=O)CN3C(=O)c4ccccc4C3=O)cc2)ncn1,inactive
16,Cn1nnnc1SCC(=O)Nc1sccc1C(N)=O,inactive
17,CC1CN(C(=O)CCC(=O)NCCCN2CCC(Cc3ccccc3)CC2)c2cc(Cl)ccc2O1 (stereo not drawn),18.4 µM (active)
18,CCOc1ccccc1NC(=O)c1cccnc1,inactive
19,CC(C)n1c(NCc2c[nH]c3ccccc23)nc2ccccc21,13 µM (active)
20,COC(=O)c1ccc(CSc2nncn2C)cc1,inactive
21,CCOc1ccc(-c2cc(C(=O)N/N=C/c3ccc(O)cc3)c3ccccc3n2)cc1,0.651 µM (active)
22,Cc1ccc(C(=O)N2CCN(S(=O)(=O)N3CCOCC3)CC2)cc1,inactive
23,OC[C@@H]1CN(C2CCCC2)C[C@H](n2cnc3c(NC4CCC4)ncnc32)O1,inactive
24,CC(C)Oc1c(Br)cc(Br)cc1/C=N/NC(N)=S,5.8 µM (active)
25,CCc1ccc(NC(=O)c2ccc(Cn3cc([N+](=O)[O-])cn3)cc2)cc1,inactive
26,Cc1ccc(NC(=O)CSCC(=O)N2CCOCC2)cc1,inactive

row,Compound,Potency
1,COc1ccc(C(=O)OCc2cc(=O)n3ccsc3n2)cc1F,inactive
2,COc1ccc(-c2csc(NC(=O)CCCc3cccs3)n2)cc1,inactive
3,O=C(CN1C(=O)NC2(CCCC2)C1=O)Nc1cc(C(F)(F)F)ccc1N1CCOCC1,inactive
4,CCOC(=O)c1nnn2c3ccccc3c(=O)n(C)c12,inactive
5,CCc1ccc(Nc2n[n+](-c3ccccc3)c(-c3cccc(Cl)c3Cl)s2)cc1,16.4 µM (active)
6,Cc1cc(C)c(/C=C2\C(=O)Nc3ccccc32)[nH]1,inactive
7,O=C(NN=Cc1ccc([N+](=O)[O-])cc1)C1CC1,inactive
8,CC(C)NC(=O)c1nn(-c2ccccc2F)nc1CO,inactive
9,CNc1ncnc2ccc(-c3cccc(NS(C)(=O)=O)c3)cc12,18.4 µM (active)
10,COCCNC(=O)C1C(=O)Nc2ccccc2C(=O)N1c1ccc2c(c1)OCCO2 (stereo not drawn),inactive
11,CCc1nc2ccc(C(=O)Nc3cccc(OC)c3)cn2c1N(CCC(C)C)CCN(C)C,inactive
12,COc1ccc(C(CNC(=O)c2ccc(OCc3cscn3)cc2)N2CCCC2)cc1 (stereo not drawn),inactive
13,CC(=O)NC(Cc1c[nH]c2ccccc12)C(=O)NCCc1ccccc1 (stereo not drawn),inactive
14,Cc1ccc(C)c(N2CCN(C(=O)CN3C(=O)COc4ccc(S(=O)(=O)N5CCCCCC5)cc43)CC2)c1,16.4 µM (active)
15,O=C(COc1ccccc1[N+](=O)[O-])N/N=C/c1ccc[nH]1,inactive
16,COc1ccc(C/C(N)=N/OC(=O)c2ccco2)cc1OC,inactive
17,COc1ccc(C(=O)N(C)Cc2ccc(OC)c(OC)c2OC)cc1S(=O)(=O)N1CCOCC1,inactive
18,CCN(CC)c1ccc(NC(=O)c2ccc(Cl)nc2)cc1,2.59 µM (active)
19,C[C@H](NC(=O)CC[C@H]1O[C@@H](n2ccc(=O)[nH]c2=O)[C@H](O)[C@@H]1O)c1cccc2ccccc12,inactive
20,COc1ccc(N)c(C)c1,inactive
21,COc1ccc(C2=NOC3(CC(=O)N(c4ccc(Cl)cc4)C3=O)C2)c(OC)c1 (stereo not drawn),inactive
22,COc1ccccc1CNc1nc2ccc(Cl)cc2n2cnnc12,inactive
23,Brc1ccccc1C1N=C(c2ccccc2)NO1 (stereo not drawn),inactive
24,COc1ccc(-n2ncc3c2CC(C)(C)CC3NC(=O)CCc2c(C)noc2C)cc1 (stereo not drawn),inactive
25,COCC(=O)Nc1nnc(COc2ccccc2)s1,inactive
26,COc1ccc(C)cc1NC(=O)CSc1nnc(CC(=O)Nc2ccccc2F)n1C,inactive

row,Compound,Potency
1,Cc1csc(=Nc2ccccc2)n1CCO,inactive
2,O=C(Nc1cccc2ccccc12)N1CCN(Cc2ccc3c(c2)OCO3)CC1,inactive
3,Cc1ccc(C)c(NC(=O)CN(C)C(=O)c2ccc3ncsc3c2)c1,inactive
4,O=c1c2ccccc2nc(CSc2nnnn2-c2ccccc2)n1-c1ccccc1,inactive
5,COc1ccc(CNC(=O)CSc2n[nH]c(N)n2)cc1OC,inactive
6,O=C(COc1ccc(S(=O)(=O)N2CCOCC2)cc1Cl)N1CCOCC1,inactive
7,CCOc1ccc(Nc2nc(Cl)nc(N3CCN(c4ccc(OC)cc4)CC3)n2)cc1,13 µM (active)
8,O=c1[nH]c(-c2ccccc2)c(-c2ccccc2)[nH]1,inactive
9,O=S(=O)(c1cccs1)N1CCc2ccccc2C1,inactive
10,CCOCCc1nn2c(=O)cc(CSCC(=O)Nc3cccc(C)c3C)nc2s1,inactive
11,COc1ccc(C)cc1N(CC(=O)N1CCCC1)S(=O)(=O)c1ccccc1,inactive
12,CC1CN(/C=C/C(=O)C(F)(F)F)CC(C)O1 (stereo not drawn),inactive
13,CCN1CCN(C(=O)/C=C\C(=O)O)CC1,inactive
14,COC(=O)c1c(NC(=O)c2ccccc2F)sc2c1C(C(=O)OC)CC2 (stereo not drawn),11.6 µM (active)
15,CCCCn1c(N)c(N2CCOCC2)c(=O)n(CC(=O)NCCc2ccccc2)c1=O,inactive
16,OC[C@@H]1CN(Cc2cccs2)C[C@H](n2cnc3c(Nc4ccccc4)ncnc32)O1,inactive
17,CCc1nnc(NC(=O)c2ccc(S(=O)(=O)NC3CCCCC3)cc2)s1,inactive
18,O=C(Nc1ccc(S(=O)(=O)Nc2nccs2)cc1)c1cc(-c2ccncc2)nc2ccccc12,inactive
19,COc1ccc(N2CCN(C(=O)CNS(=O)(=O)c3ccc(C)c(C)c3)CC2)cc1,inactive
20,CC[C@H](C)C(=O)N[C@H]1CCCN1C(=O)/C=C/c1ccccc1,inactive
21,O=c1[nH]c(/C=C\c2cccc(C(F)(F)F)c2)nc(O)c1[N+](=O)[O-],inactive
22,Cc1cnc(NC(=O)c2ccc(Cl)nc2)s1,inactive
23,Cc1ccc(S(=O)(=O)N(C)C)cc1NC(=O)/C=C/c1cccs1,inactive
24,CC(NC(=O)c1ccc(S(=O)(=O)Nc2ccccc2)cc1)c1ccc(S(N)(=O)=O)cc1 (stereo not drawn),inactive
25,CCCC(=O)n1nc(NCc2ccc(OC)cc2)nc1NCc1ccc(OC)cc1,inactive
26,CC(=O)OCC(COC(C)=O)OC(C)=O,inactive

row,Compound,Potency
1,Cc1ccnc(Nc2nc3ccccc3s2)n1,inactive
2,O=C(CN1C(=O)NC2(CCc3ccccc32)C1=O)NC1CCCCC1 (stereo not drawn),inactive
3,O=c1c(CCc2ccccc2)nc2cncnc2n1C1CC1,inactive
4,O=C(O)CC1(CC(=O)Nc2cccc(C(F)(F)F)c2)CCCC1,inactive
5,O=C(CCc1ccc(S(=O)(=O)N2CCOCC2)cc1)OCC(=O)c1ccc(Br)cc1,inactive
6,Cn1c(N)c(C(=O)COC(=O)COc2ccc(Cl)cc2)c(=O)n(C)c1=O,inactive
7,Cc1c(C)n2c(SCC(=O)N3CCCC3)nnc2[nH]c1=O,inactive
8,NC(=O)COc1ccc(/C=N/NC(=O)C2CCCN2S(=O)(=O)c2ccc(Cl)cc2)cc1 (stereo not drawn),inactive
9,COc1cccc(CN(C)CC(O)COC(c2ccccc2)c2ccccc2C)c1 (stereo not drawn),16.4 µM (active)
10,Cc1cccc(C(=O)OCC(=O)Nc2sc3c(c2C#N)CCC3)c1,inactive
11,Cc1cc(SCC(=O)NCCN2C(=O)CSC2=O)nc2ccccc12,inactive
12,CCCNC(=O)CN(Cc1ccccc1F)S(=O)(=O)c1ccc(C)cc1,inactive
13,COc1ccccc1NC(=O)/C=C/C(=O)O,inactive
14,Cc1cccc(OCCNC(=S)NC(=O)c2cccnc2)c1,inactive
15,C/C=C/C(=O)OCC(=O)Nc1ccc(F)cc1Cl,inactive
16,CCc1c(C)sc(NC(=O)C2c3ccccc3Oc3ccccc32)c1C(=O)OC(C)C,inactive
17,CC1(C)CC(=O)C(C=NCCN2CCN(C(=S)Nc3cccc(Cl)c3)CC2)=C(O)C1,inactive
18,COc1ccc(/C=N/OCC(=O)N(Cc2ccccc2)c2ccccc2C(=O)O)cc1,inactive
19,O=C(CNc1ccc(F)cc1F)NC(=O)NCc1ccco1,inactive
20,COc1ccc(C(CNC(=O)COc2ccc([N+](=O)[O-])cc2)N2CCCCC2)cc1 (stereo not drawn),inactive
21,CCOc1ccc(NC(=O)CCS(=O)(=O)c2ccc3c(c2)CCCN3C(=O)CC)cc1,inactive
22,CCc1nnc(NC(=O)c2cccc(S(=O)(=O)N(C)c3ccc(OC)cc3)c2)s1,inactive
23,Clc1ccc(C=NC23CN4CN(CN(C4)C2)C3)cc1,inactive
24,COCC(=O)Nc1ccc(Br)cc1,inactive
25,Brc1nc2ncnc(NCc3ccco3)c2[nH]1,inactive
